Laboratory results from paper PMC12820563, “FoxP3 forms a head-to-head dimer in vivo and stabilizes its multimerization on adjacent microsatellites”.
Whole data set: some 16,000 sequences, median “rpm ratio (pull-down/input)” near 0.5, cut for the highest 2% near 5.5. Only a selection was taken, and the highest values are over-represented in it overall.

What follows are sequences tested against T1, MBP-FoxP3dN (Mus musculus, UniProt Q99JB6 188-423) (assay: PD-seq (MBP pull-down with sequencing); 20 mM Tris-HCl pH 7.5, 100 mM NaCl, 1.5 mM MgCl2, 0.4 uM protein, 0.1 uM dsDNA library, 30 min, room temperature, amylose pull-down; high values mean tight binding). Conditions: protein: recombinant; tags: His6-MBP; chain copies: 2; dsDNA, one strand shown.
T1 sequence: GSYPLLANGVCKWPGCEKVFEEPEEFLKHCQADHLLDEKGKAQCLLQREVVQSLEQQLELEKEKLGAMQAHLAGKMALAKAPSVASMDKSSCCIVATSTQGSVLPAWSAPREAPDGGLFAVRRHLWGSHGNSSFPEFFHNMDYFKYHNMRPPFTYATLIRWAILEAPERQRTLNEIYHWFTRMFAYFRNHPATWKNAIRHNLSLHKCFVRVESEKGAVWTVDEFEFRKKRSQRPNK
In short: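 Protein and DNA were mixed at 0.4 µM and 0.1 µM and held for 30 min at room temperature in Tris pH 7.5 buffer with NaCl and MgCl2; the protein was a His6-MBP-tagged, N-terminally truncated mouse FoxP3 or FoxP1 fragment from E. coli, and the DNA a Klenow-filled double-stranded degenerate library. Amylose resin captured the complexes, which were washed three times. Binding is read as reads-per-million enrichment of pull-down versus input after Illumina sequencing, with replicates pooled.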

Sequence | binding signal
GATGATTGTTCTCCCAGCTGATGAATTTGGTGTGTCGAGTAAACAAATTTTCCTAATCTTTCTGTTCAAGCGCCATCTAC | 3.91 RPM ratio (pull-down/input)
GATGATTGTTCTCCCAGCTGATGAATTTTGTATATCGAGTAAACAAATTTTCCTAATCTTTCTGTTCAAGCGCCATCTAC | 7.43 RPM ratio (pull-down/input)
GATGATTGTTCTCCCAGCTGATGAATTTGTTTGTTCGAGTAAACAAATTTTCCTAATCTTTCTGTTCAAGCGCCATCTAC | 7.56 RPM ratio (pull-down/input)
GATGATTGTTCTCCCAGCTGATGAATTCTTACGCTCGAGTAAACAAATTTTCCTAATCTTTCTGTTCAAGCGCCATCTAC | 0.256 RPM ratio (pull-down/input)
GATGATTGTTCTCCCAGCTGATGAATTCACGCTTTCGAGTAAACAAATTTTCCTAATCTTTCTGTTCAAGCGCCATCTAC | 1.11 RPM ratio (pull-down/input)
GATGATTGTTCTCCCAGCTGATGAATTGAGCCCCTCGAGTAAACAAATTTTCCTAATCTTTCTGTTCAAGCGCCATCTAC | 0.983 RPM ratio (pull-down/input)
GATGATTGTTCTCCCAGCTGATGAATTAGTTGTTTCGAGTAAACAAATTTTCCTAATCTTTCTGTTCAAGCGCCATCTAC | 6.61 RPM ratio (pull-down/input)
GATGATTGTTCTCCCAGCTGATGAATTACGTGCCTCGAGTAAACAAATTTTCCTAATCTTTCTGTTCAAGCGCCATCTAC | 0.855 RPM ratio (pull-down/input)
GATGATTGTTCTCCCAGCTGATGAATTAGATAGCTCGAGTAAACAAATTTTCCTAATCTTTCTGTTCAAGCGCCATCTAC | 0.537 RPM ratio (pull-down/input)
GATGATTGTTCTCCCAGCTGATGAATTTGAGCACTCGAGTAAACAAATTTTCCTAATCTTTCTGTTCAAGCGCCATCTAC | 0.481 RPM ratio (pull-down/input)
GATGATTGTTCTCCCAGCTGATGAATTGCATTTCTCGAGTAAACAAATTTTCCTAATCTTTCTGTTCAAGCGCCATCTAC | 2.75 RPM ratio (pull-down/input)
GATGATTGTTCTCCCAGCTGATGAATTTAAGGTGTCGAGTAAACAAATTTTCCTAATCTTTCTGTTCAAGCGCCATCTAC | 0.772 RPM ratio (pull-down/input)
GATGATTGTTCTCCCAGCTGATGAATTTTTTGTCTCGAGTAAACAAATTTTCCTAATCTTTCTGTTCAAGCGCCATCTAC | 0.367 RPM ratio (pull-down/input)
GATGATTGTTCTCCCAGCTGATGAATTCAATTGATCGAGTAAACAAATTTTCCTAATCTTTCTGTTCAAGCGCCATCTAC | 1.07 RPM ratio (pull-down/input)
GATGATTGTTCTCCCAGCTGATGAATTGCTGCTCTCGAGTAAACAAATTTTCCTAATCTTTCTGTTCAAGCGCCATCTAC | 0.662 RPM ratio (pull-down/input)
GATGATTGTTCTCCCAGCTGATGAATTGTCCTCCTCGAGTAAACAAATTTTCCTAATCTTTCTGTTCAAGCGCCATCTAC | 0.37 RPM ratio (pull-down/input)
GATGATTGTTCTCCCAGCTGATGAATTTCGCAAATCGAGTAAACAAATTTTCCTAATCTTTCTGTTCAAGCGCCATCTAC | 0.634 RPM ratio (pull-down/input)

Sequence | binding signal
GATGATTGTTCTCCCAGCTGATGAATTATTAGCTTCGAGTAAACAAATTTTCCTAATCTTTCTGTTCAAGCGCCATCTAC | 0.671 RPM ratio (pull-down/input)
GATGATTGTTCTCCCAGCTGATGAATTTGTATGTTCGAGTAAACAAATTTTCCTAATCTTTCTGTTCAAGCGCCATCTAC | 6.63 RPM ratio (pull-down/input)
GATGATTGTTCTCCCAGCTGATGAATTTCGCCTCTCGAGTAAACAAATTTTCCTAATCTTTCTGTTCAAGCGCCATCTAC | 6.04 RPM ratio (pull-down/input)
GATGATTGTTCTCCCAGCTGATGAATTTTTATTATCGAGTAAACAAATTTTCCTAATCTTTCTGTTCAAGCGCCATCTAC | 0.779 RPM ratio (pull-down/input)
GATGATTGTTCTCCCAGCTGATGAATTCCTGAAATCGAGTAAACAAATTTTCCTAATCTTTCTGTTCAAGCGCCATCTAC | 0.237 RPM ratio (pull-down/input)
GATGATTGTTCTCCCAGCTGATGAATTTTGGCTCTCGAGTAAACAAATTTTCCTAATCTTTCTGTTCAAGCGCCATCTAC | 0.475 RPM ratio (pull-down/input)
GATGATTGTTCTCCCAGCTGATGAATTGCTCCAATCGAGTAAACAAATTTTCCTAATCTTTCTGTTCAAGCGCCATCTAC | 0.467 RPM ratio (pull-down/input)
GATGATTGTTCTCCCAGCTGATGAATTGCCCCCTTCGAGTAAACAAATTTTCCTAATCTTTCTGTTCAAGCGCCATCTAC | 0.413 RPM ratio (pull-down/input)
GATGATTGTTCTCCCAGCTGATGAATTCTGTGCATCGAGTAAACAAATTTTCCTAATCTTTCTGTTCAAGCGCCATCTAC | 1.52 RPM ratio (pull-down/input)
GATGATTGTTCTCCCAGCTGATGAATTTTTGTGCTCGAGTAAACAAATTTTCCTAATCTTTCTGTTCAAGCGCCATCTAC | 0.442 RPM ratio (pull-down/input)
GATGATTGTTCTCCCAGCTGATGAATTTTTGTGGTCGAGTAAACAAATTTTCCTAATCTTTCTGTTCAAGCGCCATCTAC | 0.472 RPM ratio (pull-down/input)
GATGATTGTTCTCCCAGCTGATGAATTCTGCGGCTCGAGTAAACAAATTTTCCTAATCTTTCTGTTCAAGCGCCATCTAC | 1.01 RPM ratio (pull-down/input)
GATGATTGTTCTCCCAGCTGATGAATTTCGCAACTCGAGTAAACAAATTTTCCTAATCTTTCTGTTCAAGCGCCATCTAC | 5.53 RPM ratio (pull-down/input)
GATGATTGTTCTCCCAGCTGATGAATTATTTCTTTCGAGTAAACAAATTTTCCTAATCTTTCTGTTCAAGCGCCATCTAC | 0.419 RPM ratio (pull-down/input)
GATGATTGTTCTCCCAGCTGATGAATTCTATAGCTCGAGTAAACAAATTTTCCTAATCTTTCTGTTCAAGCGCCATCTAC | 0.43 RPM ratio (pull-down/input)
GATGATTGTTCTCCCAGCTGATGAATTTGTGTTGTCGAGTAAACAAATTTTCCTAATCTTTCTGTTCAAGCGCCATCTAC | 6.27 RPM ratio (pull-down/input)
GATGATTGTTCTCCCAGCTGATGAATTCTTCTGCTCGAGTAAACAAATTTTCCTAATCTTTCTGTTCAAGCGCCATCTAC | 0.236 RPM ratio (pull-down/input)
